Peg3 promoter – Peg3 promoter activity inhibition; HeLa PEG-Prom luciferase reporter, luminescence, overnight; AID 588405; 360,000 tested, 1.7% active; inhibition, % at 20 µM;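 active = inhibition of at least 50% at 20 µM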
KKLEB cytotox – CF airway cell cytotoxicity counter-screen | KKLEB CF airway cells viability, ATPlite luminescence, overnight; active compounds read low; cells stimulated with P. aeruginosa culture filtrate | activity change (cytotoxicity), % at 5 µM | 360,000 tested, 0.36% active | AID 602141;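 active = corrected activity change at or below -50% at 5 µM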
CF NFkB inh – blocks PAF-induced NF-kB reporter in cystic fibrosis cells | KKLEB NF-kB-GFP reporter, GFP fluorescence overnight | inhibition, % at 5 µM | 360,000 tested, 0.86% active;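 active = at least 50% inhibition at 5 µM, scaled per plate between neutral and stimulator controls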;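 note: PAF is a Pseudomonas aeruginosa culture filtrate used as stimulus; plate controls were PAF-stimulated DMSO wells for no effect and unstimulated DMSO wells for full effect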
HIF-2a block – blocks HIF-2a reporter activity. 786-0 RCC cells HIF-2a reporter, luciferase luminescence, overnight. inhibition, % at 18.8 µM. 360,000 tested, 0.72% active;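 active = inhibition of the luminescence signal of 40% or more relative to plate controls, in a single-dose primary screen at 18.75 µM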
TWEAK-Fn14 inh – TWEAK-Fn14 signaling inhibition | 360,000 tested, 2% active | inhibition, % at 10 µM | TWEAK-stimulated Fn14 reporter cells, luciferase luminescence, 8 h; in the data active = inhibition above about 50%
TROY NFkB inh – blocks TROY-dependent signaling in reporter cells; 360,000 tested, 0.98% active; Q293 LMP1-TROYcd NF-kB luciferase reporter, 4 h; inhibition, % at 10 µM;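 active = compounds whose plate-normalised and pattern-corrected inhibition of the luciferase reporter signal at the single screening dose is 50% or more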
CF NFkB inh conf – CF NF-kB inhibition confirmation, single concentration. shares compounds with CF NFkB inh. KKLEB CF airway cells, PAF-induced NF-kB-GFP fluorescence, overnight. inhibition, % at 5 µM. 1,300 tested, 64% active. AID 602472; in the data active = inhibition above about 40%;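 note: stimulus PAF is a Pseudomonas aeruginosa filtrate and not platelet activating factor; plate controls were DMSO wells with stimulus for no effect and unstimulated DMSO wells for full effect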
* marks the source's active call; other numbers are inactive results; · = no result shown. Most compounds without a hit are left out; they make up all but 4% or so of the library.

SMILES	Peg3 promoter	KKLEB cytotox	CF NFkB inh	HIF-2a block	TWEAK-Fn14 inh	TROY NFkB inh	CF NFkB inh conf
COc1cc(/C=N/NC(=O)Nc2cccc3nsnc23)cc(OC)c1OC	22	-25	64*	9	31	18	77*
Cc1ccc(/C=N/NC(=O)c2c(-c3ccccc3)noc2C)c(O)c1	49	-16	20	3	-11	-6	·
c1ccc2c(-c3cncc4ccccc34)cncc2c1	20	-32	76*	35	54*	34	43*
NC1(C(=O)O)CSSC1	82*	3	62*	-122	13	0	57*
CCOC(=O)C1CCN(c2nc(-c3ccc(Br)cc3)nc3ccccc23)CC1	39	-18	16	19	-1	3	·
Nc1nc(N)nc(-c2ccc(Cl)c(Cl)c2)n1	-302	-12	79*	-233	60*	-3	91*
Cc1cc2c(C)cc(=O)[nH]c2cc1NC(=O)CCl	25	-9	-17	28	12	5	·
Cc1nc2sc3c(NCc4ccco4)ncnc3c2c2c1COC(C)(C)C2	-3	-30	72*	19	87*	55*	37
CCCc1nn2c(=O)cc(CSCC(=O)Nc3ccc(F)cc3)nc2s1	-8	-3	3	4	-16	8	·
CC1C(c2ccccc2)OCCN1C(=S)Nc1ccc(S(=O)(=O)N2CCCCC2)cc1 (configuration not stated)	20	-1	58*	16	43	9	60*
Fc1cccc(Cc2c(-c3cccc(Cl)c3)nc3c4ccccc4ccn23)c1	-77	0	-7	-70	-29	-40	·
O=C(O)c1cc(-c2ccc3ccccc3c2)nc2ccc(F)cc12	-181	-12	4	-209	-53	-9	·
CC1CCN(C(c2ccc(N(C)C)cc2)c2nnnn2C(C)(C)C)CC1 (configuration not stated)	7	-1	17	9	6	9	·
CNc1ccccc1C(=O)OC(C)C(=O)Nc1ccc(Cl)cn1 (configuration not stated)	100*	-8	69*	-186	26	16	34
COCCNc1nc(Oc2cncc(Cl)c2)c2sccc2n1	17	-20	62*	8	50*	27	78*
Cc1ccc2cc(CN(CCCO)S(=O)(=O)c3ccccc3F)c(=O)[nH]c2c1C	17	2	5	-14	20	-28	·
CC[C@H](CO)Nc1nc(Nc2cccc(Cl)c2)c2ncn(C(C)C)c2n1	94*	-20	68*	-5	71*	61*	92*
CC(=O)OCCN1c2ccccc2Sc2cnccc21	26	-3	65*	24	39	9	67*
O=C(Cc1ccc(Br)cc1)Nc1ccc2[nH]ncc2c1	5	-45	53*	17	1	9	15
CC(NC(=O)OCc1ccccc1)C(=O)Oc1cc2oc(=O)cc(-c3ccccc3)c2cc1Cl (configuration not stated)	-15	-8	63*	5	71*	37	93*
COc1cccc(NC(=O)N2CCC(NC(=O)C3CCCCC3)CC2)c1	5	9	0	0	41	2	·
CC1CCCCC1NC(=O)COC(=O)CCC(=O)c1cccs1 (configuration not stated)	3	13	-12	6	5	-8	·
c1csc(CNc2ncnc3ccc(-c4ccoc4)cc23)c1	-11	-7	77*	4	88*	55*	92*
CCN(C[C@H]1N[C@@](Cc2ccccc2)(C(=O)OC)[C@H]2C(=O)N(Cc3ccccc3)C(=O)[C@@H]12)C(=O)Nc1ccc(C(F)(F)F)cc1	31	6	51*	-60	84*	50*	35
N#Cc1ccsc1NC(=O)c1ccc(Cl)c([N+](=O)[O-])c1	-164	-25	50*	-105	24	28	68*
CCCOc1ccc(C(=O)OCCN(CC)CC)cc1N	5	4	75*	-15	-9	7	16
COc1ccc(-c2csc(/C(C#N)=C\c3ccc(O)c([N+](=O)[O-])c3)n2)cc1OC	50	-2	79*	-51	60*	36	80*
